# The supplement of paper PMC6897291
# How the values were obtained:
# U-2932 [1] = assay: growth inhibition by drug alone (1 - RLU/untreated control) (fraction); higher = stronger inhibition; settings: 177Lu-lilotomab satetraxetan 0 ug/ml
# Summary of the method: (§1)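 RIVA or U-2932 cells, untreated or pretreated 18 h with a radiolabelled anti-CD37 antibody conjugate (~600 MBq/mg; 0.5 µg/ml RIVA, 1 µg/ml U-2932), were washed and seeded at 3,000 cells/well on plates pre-printed with the Selleck Cambridge Cancer Compound library. Doses were 10/100 nM (RIVA) or 10/1,000 nM (U-2932). RealTime-Glo luminescence was read daily from day 3 after 1 h at 37°C. Growth inhibition is 1 − RLU/mean of 48 untreated no-drug wells per plate.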
# RIVA [2] = assay: as above; settings: 177Lu-lilotomab satetraxetan 0 ug/ml
# Summary of the method: as §1
# U-2932 [3] = assay: growth inhibition by drug plus 177Lu-lilotomab satetraxetan (1 - RLU/untreated control) (fraction); higher = stronger inhibition; settings: 177Lu-lilotomab satetraxetan 1 ug/ml
# Summary of the method: as §1
# RIVA [4] = assay: as above; settings: 177Lu-lilotomab satetraxetan 0.5 ug/ml
# Summary of the method: as §1
Structure (SMILES),"growth inhibition by drug alone (U-2932 [1]; 10 nM, time (day): 3)","growth inhibition by drug alone (U-2932 [1]; 10 nM, time (day): 4)","growth inhibition by drug alone (U-2932 [1]; 10 nM, time (day): 5)","growth inhibition by drug alone (U-2932 [1]; 10 nM, time (day): 6)","growth inhibition by drug alone (U-2932 [1]; 1000 nM, time (day): 3)","growth inhibition by drug alone (U-2932 [1]; 1000 nM, time (day): 4)","growth inhibition by drug alone (U-2932 [1]; 1000 nM, time (day): 5)","growth inhibition by drug alone (U-2932 [1]; 1000 nM, time (day): 6)","growth inhibition by drug alone (RIVA [2]; 10 nM, time (day): 3)","growth inhibition by drug alone (RIVA [2]; 10 nM, time (day): 4)","growth inhibition by drug alone (RIVA [2]; 10 nM, time (day): 5)","growth inhibition by drug alone (RIVA [2]; 10 nM, time (day): 6)","growth inhibition by drug alone (RIVA [2]; 100 nM, time (day): 3)","growth inhibition by drug alone (RIVA [2]; 100 nM, time (day): 4)","growth inhibition by drug alone (RIVA [2]; 100 nM, time (day): 5)","growth inhibition by drug alone (RIVA [2]; 100 nM, time (day): 6)","growth inhibition by drug plus 177Lu-lilotomab satetraxetan (U-2932 [3]; 10 nM, time (day): 3)","growth inhibition by drug plus 177Lu-lilotomab satetraxetan (U-2932 [3]; 10 nM, time (day): 4)","growth inhibition by drug plus 177Lu-lilotomab satetraxetan (U-2932 [3]; 10 nM, time (day): 5)","growth inhibition by drug plus 177Lu-lilotomab satetraxetan (U-2932 [3]; 10 nM, time (day): 6)","growth inhibition by drug plus 177Lu-lilotomab satetraxetan (U-2932 [3]; 1000 nM, time (day): 3)","growth inhibition by drug plus 177Lu-lilotomab satetraxetan (U-2932 [3]; 1000 nM, time (day): 4)","growth inhibition by drug plus 177Lu-lilotomab satetraxetan (U-2932 [3]; 1000 nM, time (day): 5)","growth inhibition by drug plus 177Lu-lilotomab satetraxetan (U-2932 [3]; 1000 nM, time (day): 6)","growth inhibition by drug plus 177Lu-lilotomab satetraxetan (RIVA [4]; 10 nM, time (day): 3)","growth inhibition by drug plus 177Lu-lilotomab satetraxetan (RIVA [4]; 10 nM, time (day): 4)","growth inhibition by drug plus 177Lu-lilotomab satetraxetan (RIVA [4]; 10 nM, time (day): 5)","growth inhibition by drug plus 177Lu-lilotomab satetraxetan (RIVA [4]; 10 nM, time (day): 6)","growth inhibition by drug plus 177Lu-lilotomab satetraxetan (RIVA [4]; 100 nM, time (day): 3)","growth inhibition by drug plus 177Lu-lilotomab satetraxetan (RIVA [4]; 100 nM, time (day): 4)","growth inhibition by drug plus 177Lu-lilotomab satetraxetan (RIVA [4]; 100 nM, time (day): 5)","growth inhibition by drug plus 177Lu-lilotomab satetraxetan (RIVA [4]; 100 nM, time (day): 6)"
O=C(CCCCCCC(=O)Nc1ccccc1)NO [Vorinostat (SAHA)],-0.0182,-0.0297,-0.0883,-0.201,0.818,0.762,0.691,0.615,-0.119,-0.189,-0.294,-0.432,-0.132,-0.192,-0.199,-0.285,-0.0269,0.0202,0.0234,0.0225,0.849,0.817,0.786,0.742,0.465,0.518,0.537,0.553,0.523,0.578,0.586,0.591
Cc1ccc(-n2nc(C(C)(C)C)cc2NC(=O)Nc2ccc(OCCN3CCOCC3)c3ccccc23)cc1 [BIRB 796 (Doramapimod)],0.238,0.206,0.0293,0.0019,0.274,0.272,0.208,0.2,0.117,0.131,0.0641,-0.0577,-0.00598,0.0829,0.0349,-0.0954,0.173,0.182,0.252,0.301,0.273,0.29,0.32,0.408,0.669,0.691,0.702,0.711,0.407,0.527,0.521,0.528
O=C(O)c1ccc2cc(-c3ccc(O)c(C45CC6CC(CC(C6)C4)C5)c3)ccc2c1,0.159,0.0954,-0.0581,-0.0515,0.757,0.836,0.861,0.877,0.00625,0.0377,-0.0188,-0.334,-0.285,-0.127,-0.181,-0.353,0.108,0.127,0.182,0.221,0.737,0.802,0.838,0.847,0.642,0.675,0.699,0.702,0.404,0.512,0.518,0.526
CCc1cc(-c2n[nH]c(C)c2-c2ccc3c(c2)OCCO3)c(O)cc1O,0.113,0.047,-0.0381,-0.212,0.0202,-0.0494,-0.116,-0.126,-0.0752,-0.183,-0.489,-0.797,-0.563,-0.433,-0.46,-0.629,0.0102,0.053,0.0491,0.0788,0.0475,0.0422,0.0841,0.183,0.478,0.547,0.565,0.581,0.363,0.462,0.473,0.48
